# EBV LMP1 NFkB: reduces LMP1-driven NF-kappaB luciferase signal. AID 504558. inhibition, % at 12.5 µM. 350,000 compounds, 0.69% hits. LMP1-induced NF-kappaB luciferase reporter cells, luminescence; in the data active = inhibition above about 41%; inconclusive = no clear call, values can overlap the other calls;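 also: 0% = neutral control wells and 100% = reference inhibitor control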
# TWEAK-Fn14 inh: blocks TWEAK-Fn14 interaction in a reporter cell assay; TWEAK-stimulated Fn14 reporter cells, luciferase luminescence, 8 h; AID 1159606; inhibition, % at 10 µM; 360,000 compounds, 2% hits; in the data active = inhibition above about 50%
# TROY NFkB inh: TROY signaling inhibition | inhibition, % at 10 µM | 360,000 compounds, 0.98% hits | Q293 LMP1-TROYcd NF-kB luciferase reporter, 4 h;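 active = compounds whose plate-normalised and pattern-corrected inhibition of the luciferase reporter signal at the single screening dose is 50% or more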
# Shn3 3UTR inh: inhibitors of Schnurri-3 3'UTR reporter in osteoblasts; AID 588674; 360,000 compounds, 0.52% hits; inhibition, % at 12.5 µM; Clone20 osteoblast Shn3 3'UTR firefly luciferase, 24 h;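 active = mean inhibition of at least 75% with every replicate also reaching 75%; inconclusive = mean inhibition at least 75% but some replicate below; inactive = mean inhibition below 75%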;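 also: 0% = median of neutral control wells and 100% = pilot-screen positive control compound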
# MITF TRPM1 inh: MITF TRPM1 promoter inhibition in SK-MEL-5 cells | 330,000 compounds, 0.83% hits | SK-MEL-5 TRPM1 promoter luciferase, 24 h | inhibition, % at 12.5 µM;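 active = mean inhibition across replicates of 60% or more, whatever share of single replicates reaches that level; inconclusive = some that reach 60%, reason not given; inactive = mean inhibition across replicates below 60%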
# Peg3 promoter: inhibitors of Peg3 promoter | HeLa PEG-Prom luciferase reporter, luminescence, overnight | inhibition, % at 20 µM | 360,000 compounds, 1.7% hits | AID 588405;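 active = inhibition of at least 50% at 20 µM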
# * hit, by the source's call; ? = inconclusive; . = no result given. An excerpt weighted towards active compounds, which were near 4.1% of everything screened.
SMILES,EBV LMP1 NFkB,TWEAK-Fn14 inh,TROY NFkB inh,Shn3 3UTR inh,MITF TRPM1 inh,Peg3 promoter
Cc1ccc(NC(=O)c2ccc3c(c2)OCCO3)cc1S(=O)(=O)Nc1cccc(Cl)c1,7,62*,59*,-46,2,-110
COc1ccc(S(=O)(=O)Nc2ccccn2)cc1,9,2,-11,-13,0,14
Cc1csc(N2CCCC2c2nc3cc(Cl)c(N4CCCCC4)cc3n2CCCO)n1 (stereo not drawn),-1,-1,-1,-10,4,-2
COc1ccccc1NC(=O)Nc1nc(CC(=O)Nc2cc(F)ccc2F)cs1,0,-5,-2,-9,-6,4
Cc1ccc(Cl)cc1N1CCN(C(=O)C2CCC(=O)N(C3CCCCCC3)C2)CC1 (stereo not drawn),26,1,-10,86*,23,-2
CCOC(=O)C1CCN(Cc2ccc(OCc3ccccc3)c(OC)c2)CC1,0,-4,-19,16,-11,12
Cc1ccc2c(c1)sc(=NC(=O)c1cccs1)n2C,33,89*,59*,4,35,-25
O=C1NN(c2ccccc2)C(=O)/C1=C/c1ccc(Sc2ccc(Cl)cc2)o1,-7,63*,-6,17,1,-17
Cc1csc(NC(=O)C2CCCCC2C(=O)O)n1 (stereo not drawn),2,-10,-2,-15,2,15
COc1ccc(/C=C(\NC(=O)c2ccc(C)cc2)C(=O)NCCCN2CCOCC2)cc1OC,-6,30,7,8,1,9
COc1ccc2cc3cc(C(=O)NC4CC4)sc3nc2c1,3,67*,27,11,3,-14
COc1ccc(CNC(=O)c2ccc3ccccc3n2)cc1OC,9,54*,7,56,20,2
CCOc1ccc(NC(=O)N(O)C2(C#N)CCCCC2)cc1,3,-32,-23,1,-3,96*
O=C(Nc1ccc(F)cc1F)NC1CCN(Cc2c(F)cccc2Cl)CC1,-4,2,11,3,10,12
CN(C)CCCNc1ccc(-c2nn(C)c(=O)c3ccccc23)cc1[N+](=O)[O-],-47,-3,9,10,-10,1
COC(=O)c1sc2nc(C)cc(C)c2c1N,3,-1,-26,-9,0,-57
COc1cc(/C=N/Nc2nc(C)cc(C)n2)ccc1OC(=O)c1ccco1,4,10,0,3,0,-16
CCN(CC)C(=O)[C@H]1C[C@H](CC(=O)NC/C=C(\C)CCC=C(C)C)C(=O)N2CCc3c([nH]c4cc(CCC(=O)N(C)C)ccc34)[C@]12C,0,5,6,90*,13,5
CCOC(=O)c1c(NC(=O)C(=O)N/N=C/c2ccccc2O)sc2c1CCCCC2,11,-32,-23,94*,?,44
CC(C)Cc1ccc(C(C)/C=C2/CCC(CN3CCCCC3)C2=O)cc1 (stereo not drawn),-12,7,4,74,18,91*
O=C(NCC(=O)N1CCN(c2ccccc2O)CC1)c1ccc(Br)o1,-4,6,-31,-13,-9,-20
COc1ccc(CNC(=O)C2=CC(c3ccc(OC)cc3)=NS(=O)(=O)N2C)cc1,9,1,16,10,6,9
CC(C)CN(C(=O)COC(=O)c1cccnc1Cl)c1c(N)n(Cc2ccccc2)c(=O)[nH]c1=O,-24,-19,-4,4,-6,12
CC(C)N(Cc1ccccc1)C(=O)COC(=O)c1ccc(S(=O)(=O)N2CCOCC2)cc1,-4,0,2,13,-9,4
CC(C)n1cnc2c(NCc3ccccc3)cc(N[C@H](C)CO)cc21,-10,2,7,42,73*,67*
SMILES,EBV LMP1 NFkB,TWEAK-Fn14 inh,TROY NFkB inh,Shn3 3UTR inh,MITF TRPM1 inh,Peg3 promoter
COc1ccc(/C=C2\Oc3ccccc3C2=O)cc1,14,65*,26,-29,11,-51
COc1ccc(-n2nc(C(=O)NCC(=O)NCCCN3CC(C)CC(C)C3)c3ccccc3c2=O)cc1 (stereo not drawn),-1,20,-15,4,-8,5
CCN1/C(=C/c2ccc3cc(C)cc(C)c3[n+]2CC)Sc2cc(C)ccc21,29,34,31,65,83*,99*
C[C@H]1CCC[C@]2(C)C[C@H]3OC(=O)C(CN4CCCCCC4)[C@H]3C=C12 (stereo partly drawn),2,73*,-2,-93,78*,6
CCN(C(=O)COC(=O)CCC(=O)c1ccc(Cl)cc1)c1c(N)n(Cc2ccccc2)c(=O)[nH]c1=O,1,-1,-13,-24,.,-10
Cc1ccc(C2=C/C(=C/c3cccs3)C(=O)O2)cc1,-3,53*,-32,-27,-26,-53
Cc1cc(OCC(=O)OCC(=O)NC2CCCCCC2)ccc1Cl,3,-8,4,15,2,-3
C=CCc1c(OC(C)=O)c2ccccc2n(C)c1=O,-10,55*,14,7,13,13
CN(C)C(=O)CCc1ccc2c3c([nH]c2c1)[C@]1(CCc2ccccc2)[C@@H](C(=O)N2CCCCC2)C[C@H](CC(=O)NC(C)(C)C)C(=O)N1CC3,22,2,14,4,1,13
OCCN1CCN(C(=S)Nc2cccc(C(F)(F)F)c2)CC1,-2,-7,9,28,-9,9
NNC(=O)c1cccc(COc2ccc(Br)cc2)c1,38,-14,-67,-22,-6,-202
CN(C(=O)COC(=O)c1ccc(C(C)(C)C)cc1)C1CCS(=O)(=O)C1 (stereo not drawn),-1,11,-14,-2,-7,-10
O=C(C[C@H]1C/C=C\C[C@H](NC(=O)OCC2c3ccccc3-c3ccccc32)C(=O)OC[C@H](Cc2ccccc2)NC1=O)N[C@H](CO)Cc1ccccc1,-1,-17,-11,20,2,75*
Cc1cc(/C=N/n2cnnc2)c(C)n1-c1ccc(OCc2ccccc2F)cc1,-6,29,-1,62,-1,-48
CN(C)/N=C/C=C1\CCC/C(=C\c2ccc(F)c(F)c2)C1=O,-97,87*,-13,-9,1,41
CCC(=O)NC(c1cccs1)c1cc(Cl)c2ccccc2c1O (stereo not drawn),-6,10,6,-23,13,19
CCOC(=O)C(C)CC(C)C(=O)N1CCOCCOCCN(C(=O)C(C)CC(C)C(=O)OCC)CCOCC1 (stereo not drawn),-10,-3,-18,2,-2,-2
Cc1ccn2c(NC3CCCCC3)c(-c3cccc(-c4cccc(Cl)c4)c3)nc2c1,-12,-11,-52,12,-11,56*
CN1CCN(CCCNC(=O)c2ccc(/C=C3\Oc4ccccc4N(Cc4ccccc4F)C3=O)cc2)CC1,-6,-67,-5,3,34,69*
Cc1ccc(NC(=O)CCc2c(C)nn(-c3ccc(N4CCCCC4)nn3)c2C)cc1,-18,-54,-34,-26,-31,77*
